Screening results: PubChem, National Center for Advancing Translational Sciences (NCATS)
IMPase cell inh: qHTS Assay for Identifying the Cell-Membrane Permeable IMPase Inhibitors | AID 901, 2007 | Inositol monophosphatase 1 (Rattus norvegicus), P97697 | inhibition (IP1 accumulation), % at 46.1 µM | 120,000 tested, under 10 active | CHO-M1 cells, IP1 accumulation, HTRF TR-FRET ratio; active = well fitted curve in the direction sought with a large enough effect in the signal ratio, not every such curve was filed as active; inconclusive = small, poorly fitted or top-dose-only effect, or a change in a side signal; inactive = no such curve, though single readings can be large or run the other way; the % refers to the signal ratio;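 also: cells stimulated with carbachol in lithium chloride buffer; higher means more IMPase inhibition seen as more IP1 and lower FRET ratio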
Target sequence (P97697 whole entry, looked up): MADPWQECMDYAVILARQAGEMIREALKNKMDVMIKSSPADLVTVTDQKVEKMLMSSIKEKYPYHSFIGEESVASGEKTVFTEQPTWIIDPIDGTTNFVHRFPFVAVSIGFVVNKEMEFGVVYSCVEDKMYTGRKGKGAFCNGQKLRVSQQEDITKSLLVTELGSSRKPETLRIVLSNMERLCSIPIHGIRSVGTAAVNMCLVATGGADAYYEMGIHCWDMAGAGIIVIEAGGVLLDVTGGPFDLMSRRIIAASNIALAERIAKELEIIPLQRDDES
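CHO-M1, 2000 cells/well, cultured 16–30 h; cpd up to 46 uM; carbachol (50 uM solution, stimulation buffer w/ 50 mM LiCl, pH 7.4), 30 min 37C; IP-One TR-FRET, 10 min RT; Ex 320/Em 665, 620; Hill-fit AC50.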
HPGD block: qHTS Assay for Inhibitors of HPGD (15-Hydroxyprostaglandin Dehydrogenase). 15-hydroxyprostaglandin dehydrogenase [NAD(+)] (Homo sapiens), P15428. purified HPGD, NADH fluorescence kinetic, PGE2 substrate. Potency, µM, usual class: inhibitors. 4.3% of 150,000 active. AID 894, 2007; active = well fitted inhibition curve with a large enough effect, not every such curve was filed as active; inconclusive = small, poorly fitted or top-dose-only effect, or another doubt; inactive = no such curve, though single readings can be large or run the other way
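NADH formation kinetics: reaction with 30 uM PGE2 and 1 mM NAD+ (final), 20 nM enzyme, Tris-HCl pH 8 with Tween 20, after 15 min compound preincubation at room temperature. Fluorescence change, last versus first of five reads.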
IMPase Li cell: qHTS Assay for Identifying the Cell-Membrane Permeable IMPase Inhibitors: Potentiation with Lithium | CHO-M1 cells, IP1 TR-FRET (IP-One), carbachol + lithium | AID 1457, 2008 | Potency, µM (highest dose often 59.4 µM), most hits filed as inhibitors | 0.35% of 210,000 active;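 also: IP1 builds up when IMPase is blocked and the TR-FRET signal falls; nearly all actives have a fitted effect of over 50% in size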
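CHO-M1, 2000 cells/well, 16–30 h culture; cpd + low Li+, 30 min 37C; lysis with d2-IP1/Eu-anti-IP1 Ab, 10 min RT; TR-FRET 665/620 ratio and 620 channel; AC50 via Hill.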
ALDH1A1 inh: qHTS Assay for Inhibitors of Aldehyde Dehydrogenase 1 (ALDH1A1); AID 1030, 2008; 7.3% of 220,000 active; Purified ALDH1A1, NADH fluorescence, propionaldehyde substrate; Potency, µM (top dose mostly 75.3 µM), most hits filed as inhibitors; active = well fitted inhibition curve with a large enough effect, not every such curve was filed as active; inconclusive = small, poorly fitted or top-dose-only effect, or another doubt; inactive = no such curve, though single readings can be large or run the other way
Target sequence (P00352 whole entry, looked up): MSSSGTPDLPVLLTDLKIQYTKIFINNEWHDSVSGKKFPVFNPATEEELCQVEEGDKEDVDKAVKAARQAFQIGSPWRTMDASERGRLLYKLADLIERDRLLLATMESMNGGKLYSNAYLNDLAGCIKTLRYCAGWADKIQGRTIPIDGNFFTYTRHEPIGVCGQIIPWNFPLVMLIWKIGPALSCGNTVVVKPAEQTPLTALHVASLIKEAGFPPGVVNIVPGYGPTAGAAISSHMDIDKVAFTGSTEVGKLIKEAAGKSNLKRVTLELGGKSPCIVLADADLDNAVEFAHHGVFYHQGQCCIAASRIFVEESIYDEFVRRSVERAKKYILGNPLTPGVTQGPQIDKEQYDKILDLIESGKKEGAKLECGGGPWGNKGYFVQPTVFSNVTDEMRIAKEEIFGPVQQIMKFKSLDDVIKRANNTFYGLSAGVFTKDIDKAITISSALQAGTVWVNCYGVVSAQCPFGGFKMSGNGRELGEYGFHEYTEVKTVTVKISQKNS
HTT cytoprotect: qHTS Multiplex Assay to Identify Dual Action Probes in a Cell Model of Huntington: Cytoprotection (ATP) | Potency, µM (series often up to 56.4 µM), hits mostly activators | 0.14% of 230,000 active | PC12 HTT-Q103 induced, cytoprotection, ATP luminescence, 40 h; also: nearly all actives have a fitted effect of over 45% in size
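Readout: ATPlite luminescence (ATP level). Model: stable PC12, inducible Htt exon1 Q103-GFP. Inducer: tebufenozide, 100 nM final. Compounds: dose series. No G418 in medium.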
HTT aggregate: qHTS Multiplex Assay to Identify Dual Action Probes in a Cell Model of Huntington: Aggregate Formation (GFP). Potency, µM (series often up to 46.1 µM), actives largely listed as inhibitors. 1.1% of 220,000 active. PC12 HttQ103-GFP aggregates, Acumen cytometry, 40 h; also: nearly all actives have a fitted effect of over 60% in size
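Ecdysone-promoter PC12 model expressing HTT exon 1 Q103 fused to GFP, induced by tebufenozide at 100 nM final. Compounds titrated; aggregates sized 1–25 µm scored on a 488 nm laser cytometer.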
Hits are given with their value; 0 = inactive; ? = inconclusive; - = not tested or not shown; ! = not confirmed by another sample; [ ] = another dose, or the depositor's remark. Sampled rows, rich in hits. Any-hit rate of the full collection: about 9.4%. Unless noted, calls follow the shape of the dose curve; as a rule, active = well fitted curve in the direction sought with a large enough effect; inconclusive = small, poorly fitted or top-dose-only effect, or another doubt; inactive = no such curve, though single readings can be large; an effect the other way counts as inactive or inconclusive.

SMILES	IMPase cell inh	HPGD block	IMPase Li cell	ALDH1A1 inh	HTT cytoprotect	HTT aggregate
CN(C)c1ccc(C(=O)OCc2ccccc2)cc1	0	?	0	?	0	0
Cc1ccc(S(=O)(=O)N[C@H]2COC(=O)CC=C[C@@H](C)[C@H]3C=C[C@H](O)[C@@H](COC(=O)CC=C[C@H]2C)O3)cc1	-	-	-	0[13.5 µM]	?	-
C=C(C(=O)OC)C(NC(=O)OC)c1ccccc1 (stereo not drawn)	-	0	0	0	0	-
CS(=O)(=O)c1cc([N+](=O)[O-])c(Sc2nc3ccccc3[nH]2)c([N+](=O)[O-])c1	0	3.55µM	0	8.91µM	0	?
COc1ccc2c(c1)O[C@@H](c1cccc(C(F)(F)F)c1)[C@H](OC(=O)Nc1ccc(C)c(Br)c1)C2=O	-	0	0	0	0	-
Cc1ccc(-n2c(=O)c3ccc(C(=O)NCc4ccco4)cc3n(CC(=O)Nc3ccccc3C(F)(F)F)c2=O)cc1	0	-	-	-	-	-
COc1cc(OC)cc(C(=O)N2CCN(Cc3ccccc3C(F)(F)F)CC2)c1	0	-	-	14.1µM	0	0
c1ccc(-c2nnc(CSc3nnc(-c4ccncc4)n3Cc3ccco3)o2)cc1	0	20µM	0	0	0	0
CC(C)(C)C(=O)NC1(C(F)(F)F)C(=O)Nc2c1c(=O)[nH]c(=O)n2-c1ccccc1 (stereo not drawn)	0	-	-	-	-	-
Cc1ccc(-n2c(CCC(=O)O)ccc2-c2cccs2)cc1Cl	0	-	-	-	-	-
C/C(CCN1CCc2nc(-c3ccccc3)c(-c3ccccc3)cc2C1)=N\OC[C@@H](O)[C@@H]1O[C@@H]2OC(C)(C)O[C@@H]2[C@H]1O	-	-	-	0[13.5 µM]	0[10 µM]	-
COc1ccc(N=CC2=C(O)CC(C)(C)CC2=O)cc1	0	0	0	7.94µM	0	0
O=C(/C=C/c1cccs1)c1ccc(Br)cc1	0	0	0	0	0	0
CCOc1ccc(C(=O)Nc2nnc(C(C)C)s2)cc1OCC	0	28.2µM	0	25.1µM	0	0
COc1ccc(NC2CCN(C3CC(=O)N(c4ccc(F)c(Cl)c4)C3=O)CC2)cc1 (stereo not drawn)	0	?	0	1.1µM	0	0
O=C(CSc1nc2[nH]ncc2c(=O)n1-c1ccccc1Cl)N1CCCC1	-	-	0	32µM	0	0
CCOC(=O)C1=C(C)NC(=S)NC1c1ccco1 (stereo not drawn)	-	-	-	-	0[10 µM]	0[9.22 µM]
CC(=O)O[C@@H](C)C#C[Si](C)(C)c1ccccc1	-	0	0	0	0	-
COc1ccc(-n2c(=S)[nH]c3cc(C(=O)NCc4ccco4)ccc3c2=O)c(OC)c1	0	0	0	0.32µM	0	0
CCCCCOC(=O)CSc1nc2sc3c(c2c(=O)n1Cc1ccccc1)CC(C)(CC)OC3 (stereo not drawn)	0	-	-	-	-	-
CN1C2CCC1/C(=C/c1cccn1C)C(=O)/C2=C\c1cccn1C	-	28.2µM	0	0	-	0
O=c1c2ccccc2c(C=NCc2ccccn2)c(O)n1-c1ccccc1	-	?	0	0	-	0
N=C(N)SCc1cc(Cl)cc(Cl)c1O	-	0	0	0[13.5 µM]	0[10 µM]	-
COC(=O)CN1C(=O)S/C(=C/c2cc(C)n(C)c2C)C1=O	0	0	0	14µM	0	0
CCOc1ccc(NC(=S)/C(=C(\[O-])c2ccc(C)c([N+](=O)[O-])c2)[n+]2ccccc2)cc1	0	?	0	11µM	0	?
SMILES	IMPase cell inh	HPGD block	IMPase Li cell	ALDH1A1 inh	HTT cytoprotect	HTT aggregate
CN1CCN(C2=Cc3cc(Cl)ccc3Sc3cc(F)ccc32)CC1	0	0	0	0	0[10 µM]	?
COc1cc2c(cc1OC)C(c1cccnc1)CC(=O)N2 (stereo not drawn)	0	0	0	0	0	0
CCc1ccccc1O	-	0	0	0	0	-
COc1ncc2nc(-c3cccs3)c(=O)n(Cc3ccc(F)cc3)c2n1	-	-	?	?	0	-
COc1ccc(OC)c(C2CC(=O)N3CN(c4ccccc4F)CSC3=C2C#N)c1 (stereo not drawn)	0	25µM	0	4µM	0	0
COC(=O)/C=C/C(=O)N1CCN(c2cccc(Cl)c2)CC1	-	0	0	10µM	0[10 µM]	?
FC(F)(F)c1ccccc1-c1ccc2ncnc(N3CCOCC3)c2c1	-	-	0	?	0	-
COc1ccc2c(c1)c(=O)cc(-c1ccccc1)n2C	0	?	0	?	0[10 µM]	0
O=C1[C@H]2[C@H]3C=C[C@@H](C4[C@H]3[C@@H]3C(=O)N(CN5CCSCC5)C(=O)[C@H]43)[C@H]2C(=O)N1CN1CCSCC1 (stereo partly drawn)	-	0	0	0[13.5 µM]	-	-
Cn1c(SCc2nnc(-c3ccccc3Br)o2)nc2sc3c(c2c1=O)CCC3	0	8.91µM	0	0	0	?
O=C(Nc1ccc(F)cc1)c1nc2c(nnn2Cc2cccc3ccccc23)c(=O)[nH]1	-	-	-	-	0[10 µM]	0[9.22 µM]
O=C1C[C@@H](O)[C@@H](O)[C@H]2[C@@H]3C(=O)N(C4CCCCC4)C(=O)[C@@H]3CC[C@H]12	-	-	-	0[13.5 µM]	0[10 µM]	-
CC(C)(C)c1ccc(OC2C(O)COC2/C=C/C#Cc2ccccc2)cc1 (stereo not drawn)	-	-	-	?	0[10 µM]	-
CCCn1c(C)nc2c(NCCCN(CC)CC)nc(C)nc21	-	0	0	0	0	-
COc1cc(Cl)cc(C2NC(=O)NC(C)=C2C(C)=O)c1OCC(=O)O (stereo not drawn)	0	0	0	2.24µM	0[10 µM]	0
COCCN=c1scc(-c2ccco2)n1/N=C/c1ccc(O)c(O)c1O	-	-	0	8.91µM	?	?
CC(=O)C1=C(c2ccccc2)NC(=S)NC1c1cc(Cl)c(OC(C)C)c(Cl)c1 (stereo not drawn)	0	0	0	0.708µM	0[10 µM]	?
CCCNC(=O)Nc1ccsc1C(=O)OC	-	-	0	0	-	0
Cc1ccc(C(=O)OCn2nnc3ccccc3c2=O)cc1[N+](=O)[O-]	-	-	0	?	0	0
O=C(O)C[C@@H](C(=O)O)c1ccccc1[N+](=O)[O-]	-	0	0	0[13.5 µM]	0[10 µM]	-
CCC(=O)Nc1cc(SCCO)cc([N+](=O)[O-])c1	0	0	0	0	0	0
CC(C(=O)Nc1ccccn1)N1C(=O)C2C3C=CC(C3)C2C1=O (stereo not drawn)	0	-	-	25µM	0	0
N=C1CCC[C@@H]1C(=S)SCCC(N)=O	-	0	0	0[13.5 µM]	0[10 µM]	-
